SW480 rerep: induces DNA re-replication in SW480 colon adenocarcinoma cells; Potency, µM (series often up to 46.1 µM), for inactives: at the top dose re-replication activation, usual class: activators; 340,000 tested, 1.8% active; SW480 DNA re-replication, Hoechst DNA content imaging, 48 h; also: potency is read from the fitted curve at half-maximal effect; % of control where 0% means no effect; nearly all actives have a fitted effect of over 55% in size
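Per well, 250 cells were exposed to pinned compound for 48 hr. Nuclear DNA was visualised with Hoechst (40 min, 37 C) and total object intensity recorded by fluorescence scanning.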
DT40 TDP1 CPT: DT40-hTDP1 cell growth loss with CPT; chicken DT40 Tdp1-/-;hTDP1 cells + 20 nM CPT, ATP luminescence, 48 h; 420,000 tested, 12% active; Potency, µM (top dose mostly 46.2 µM), inactives show at the top dose activity change, negative = growth inhibition, hits mostly inhibitors; also: potency is read from the fitted curve at half-maximal effect; % is scaled to controls: 0 for no effect and ±100 for the full control effect; nearly all actives have a fitted effect of over 55% in size
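Chicken DT40 Tdp1-/- cells stably complemented with human TDP1 were seeded at 400 cells/well in medium containing 20 nM camptothecin, exposed to pin-transferred compounds, and grown at 37 °C for at least 48 hr. Viability was read as ATP luminescence.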
BCR signal inh: chronic active BCR signaling inhibition; ABC-DLBCL IkBa-CBG/CBR reporter, luminescence ratio, 4 h; Potency, µM (series often up to 46.1 µM), without a hit: at the highest dose activity change, negative = inhibition, most hits filed as inhibitors; 340,000 tested, 0.05% active; AID 493014; active = well fitted inhibition curve with a large enough effect in the signal ratio, with a control signal flat, not every such curve was filed as active; inconclusive = small, poorly fitted or top-dose-only effect, or effect the other way, or a change in a side signal; the % refers to the signal ratio;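 also: potency is read from the fitted curve at half-maximal effect; plate controls were basal doxycycline-induced cells for no effect and cells given 10 µM MG132 for full effect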
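TMD8 human ABC-DLBCL cells with doxycycline-inducible IκBα–green luciferase fusion and unfused red luciferase, in 0.5% FBS medium; compounds up to 46 uM, 4 h at 37C. Green/red luminescence ratio, filter-overlap corrected, fitted to concentration-response curves.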
IL-1B inflam inh: inflammasome signaling inhibition, IL-1 beta readout; THP-1 LPS/ATP IL-1B secretion, AlphaLISA, 16 h; hits give low values; activity change, % at 57.5 µM; AID 743279; 360,000 tested, 4.7% active; in the data active = activity change below about -50%; inconclusive = mostly about -30% to -49%; also: % is scaled to controls: 0 for no effect and ±100 for the full control effect
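THP-1 cells pretreated 1 hr with compounds (up to 57.5 uM final), then stimulated with LPS (250 ng/mL final) plus ATP (1.25 mM final); secreted IL-1B measured by AlphaLISA after 16 hr, decreased signal indicating inhibition.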
MCF10A rerep: DNA re-replication induction in MCF 10a cells | 350,000 tested, 2.9% active | AID 624296 | MCF 10A DNA re-replication, Hoechst nuclear intensity, 48 h | Potency, µM (highest dose often 46.1 µM), for inactives: top-dose activity, positive = re-replication, hits mostly activators; also: potency is read from the fitted curve at half-maximal effect; % of control where 0% means no effect; nearly all actives have a fitted effect of over 50% in size
DT40 TDP1 no CPT: qHTS for Inhibitors of human tyrosyl-DNA phosphodiesterase 1 (TDP1): qHTS in cells in absence of CPT; DT40 Tdp1-/- hTDP1 cells, no CPT, ATP luminescence, 48 h; Potency, µM (doses to about 46.2 µM), for the others: at the top dose activity change, negative = growth inhibition, most hits filed as inhibitors; 420,000 tested, 15% active; AID 686978, 2013; also: potency is read from the fitted curve at half-maximal effect; % is scaled to controls: 0 for no effect and ±100 for the full control effect; nearly all actives have a fitted effect of over 55% in size
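Camptothecin absent (DMSO only). Human TDP1-complemented DT40 knockout cells, 400 cells/well, 37 °C for minimum 48 hr; ATP measured via CellTiter-Glo, 30 min dark incubation, luminescence.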
Starred values were filed as active, the others as inactive; i = inactive; ? = inconclusive; . = no result shown; [ ] = another dose, or the depositor's remark. In the library only some 19% were active in any assay of this set; here they are far more common. Unless noted, calls follow the shape of the dose curve; as a rule, active = well fitted curve in the direction sought with a large enough effect; inconclusive = small, poorly fitted or top-dose-only effect, or another doubt; inactive = no such curve, though single readings can be large; an effect the other way counts as inactive or inconclusive.

SMILES	SW480 rerep	DT40 TDP1 CPT	BCR signal inh	IL-1B inflam inh	MCF10A rerep	DT40 TDP1 no CPT
Cc1ccc(C(=O)Nc2sc3c(c2C(=O)O)CCC(C)C3)o1 (stereo not drawn)	-1%	?	?	-8	1%	21µM*
Cc1cc(C)cc(NC(=S)/C(=C(\[O-])c2ccc(Cl)s2)[n+]2cccc(C)c2)c1	3%	18µM*	-1%	-12	-6%	21µM*
COc1cccc(OC(=O)CSc2nnc(-c3cccs3)o2)c1	.	8%	.	.	.	4%
Cc1ccc(-c2nn(-c3ccccc3)cc2CC(=S)N2CCOCC2)cc1	4%	-7%	-11%	-18	-1%	-24%
COC(=O)/C=C/C(=O)Nc1ccc(O)c(Cl)c1	?	?	?	-99*	?	?
CCn1c(CN2CCOCC2)nc2cc(NC(=O)c3ccc([N+](=O)[O-])cc3)ccc21	.	-21%	.	.	.	-24%
CCN1CCCC1CNC(=O)c1cnn(-c2nccc(-c3ccccc3F)n2)c1C (stereo not drawn)	.	-2%	.	.	.	-19%
CN(CC(=O)Nc1ccc(F)cc1)CC(=O)NC1CCCCC1	-4%	7%	?	9	-4%	3%
COc1ccccc1C1CC(c2ccc(Cl)cc2)Nc2nc(N)nn21 (stereo not drawn)	6%	10µM*	1%	-22	?	16µM*
CC(=O)c1cccc(NC(=O)CN2C(=O)NC(C)(c3ccc4c(c3)OCCCO4)C2=O)c1 (stereo not drawn)	-6%	?	-3%	16	-1%	?
CCC(=O)N/C(N)=N/c1nc(C)c2cc(C)c(C)cc2n1	?	-21%	7%	.	-2%	?
CCCC[n+]1ccc(-c2nc3ccc([N+](=O)[O-])cc3[nH]2)cc1	-43%	4%	?	20	-36%	-24%
O=C(C[n+]1ccc(/C=C/c2ccccc2)cc1)c1ccc2c(c1)OCCO2	?	?	?	-94*	15%	9.2µM*
COc1ccc(C(=O)Nc2ccccc2N2CCOCC2)cc1S(=O)(=O)N1CCCC1	0%	?	7%	8	5%	18µM*
CCOc1ccc(-c2nnc(-c3ccc(OC)cc3)o2)cc1	-5%	-20%	-8%	-20	14%	-21%
O=C(Nc1ccc(OCc2ccccc2)cc1)Nc1nnc([C@H]2C[C@H](O)[C@@H](CO)O2)s1	.	?	.	178	.	?
C/C(=N/NC(=O)CNC(=O)c1cccs1)c1ccc(Cl)cc1	?	-10%	0%	-8	-1%	-7%
Cc1cc(=O)n(CC(=O)N2CCCc3ccccc32)c2c1c(C)nn2-c1cccc(F)c1	.	16µM*	.	.	.	?
O=S(=O)(/C(=C\c1ccc(C(F)(F)F)cc1)c1nc2ccccc2[nH]1)c1ccccc1	2.3µM*	2.1µM*	.	-96*	?	2.1µM*
Cc1nc2ccc(S(=O)(=O)Nc3cccc(-c4nc5cccnc5s4)c3)cc2s1	2%	?	?	56	6.5µM*	-22%
Cc1ccc(NCc2nc3ccccc3n2C)cc1	3%	?	?	14	-12%	?
CCN1CCCC1CN(Cc1cc2ccc(C)cc2[nH]c1=O)C(=S)Nc1ccc(OC)cc1OC (stereo not drawn)	4%	?	?	-52*	-4%	?
COc1ccc(/C=C/C(=O)NC(=S)Nc2ccccc2)cc1OC	18µM*	11%	-1%	23	17%	-15%
COc1ccc(/C=C/C(=O)Nc2ccc3nc(N4CCCCC4)cc(C)c3c2)cc1OC	.	2.9µM*	.	.	.	2.6µM*
C1=Cc2ccccc2/C1=C(\Cc1ccncc1)Oc1ccncc1	.	11µM*	.	.	.	14µM*
SMILES	SW480 rerep	DT40 TDP1 CPT	BCR signal inh	IL-1B inflam inh	MCF10A rerep	DT40 TDP1 no CPT
CC(=O)C1CN(S(=O)(=O)c2ccc(C)cc2)C(c2ccccc2)CC1C (stereo not drawn)	.	?	.	20	.	?
CC(C)(C)OC(=O)NCCCCCNC(=O)c1[nH]cnc1C(=O)Nc1ccc(Cl)cc1	4%	?	?	?	26%	15µM*
CC(=O)Nc1cc[n+](C(C)C(=O)c2ccc(Cl)cc2)cc1 (stereo not drawn)	-52%[1.84 µM]	16µM*	-1%	21	-13%	16µM*
Cc1cc(C)nc(/N=C(/NC(=O)Nc2cccc(Cl)c2)Nc2ccccc2)n1	-7%	?	6%	-1	-2%	18µM*
CCCCCC(=O)NC(NC(=S)N1CCOCC1)C(Cl)(Cl)Cl (stereo not drawn)	-4%	?	8%	-7	4%	?
COc1cccc(CNCCc2c[nH]c3ccccc23)c1OCc1ccc(F)cc1	?	18µM*	?	-62*	?	15µM*
Cc1cccc(N2CCN(C(=O)CN3C(=O)COc4ccc(S(=O)(=O)N5CCCCCC5)cc43)CC2)c1C	.	?	.	.	.	16µM*
COc1ccc(CNc2ccnc(-c3ccccc3OC)n2)c(OC)c1	.	13µM*	.	.	.	23µM*
COC(=O)[C@]12CCCCC=C1N(Cc1ccc3c(c1)OCO3)C(=O)[C@H](CC(=O)NCC13CC4CC(CC(C4)C1)C3)C2	.	?	.	-4	.	18µM*
Cc1ccc(NC(=S)NCc2ccc(F)cc2)c(C)c1	?	-15%	4%	-23	-9%	-20%
Cc1ccc(NC(=O)c2cccc3cccnc23)cc1	30%	?	?	-10	8%	18µM*
Cc1cccc(Cn2c(O)c(N=NC(=S)Nc3ccccc3F)c3ccccc32)c1	-96%	7.3µM*	-14%	-7	-6%	7.3µM*
CN(CCc1ccccc1)C(=O)c1ccc(NC(=O)Cc2ccc(NC(=O)C3CCCN(S(=O)(=O)c4cccc([N+](=O)[O-])c4)C3)cc2)cc1 (stereo not drawn)	-1%	-21%	.	26	11%	-20%
Cc1ccc(NC(=O)CCC(=O)N2CCC(C)CC2)c([N+](=O)[O-])c1	2%	-25%	?	27	-4%	-13%

Screens as filed in PubChem BioAssay.
